Results reported in PubChem BioAssay (NCI).
“And” between values parts separate entries of the source, which are not always exact repeats. Identical values can stand only once. This is part of a sample that, as a whole, favours compounds with a hit. Of some 79,000 tested, about 15% had one in any assay. Unmarked numbers belong to inactive results. The source made the active and inactive calls. Cut-off read from the data, not from the text of the source: active = growth inhibition above about 70%; inactive = the rest.

Assays:
[1] = NCI Yeast Anticancer Drug Screen. Data for the rad50 strain (AID 155);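 note: 0% = growth of vehicle-only cultures of the same strain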; conditions: S. cerevisiae rad50 strain growth inhibition, active compounds read high
Summary of the method: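 Relative growth inhibition (compound vs vehicle) was measured in yeast with a defined repair-gene alteration.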

[2] = NCI Yeast Anticancer Drug Screen. Data for the mec2-1 strain (AID 157); conditions: S. cerevisiae mec2-1 strain, active compounds read high
Summary of the method: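 Using mec2-1 yeast: add compound, measure growth, express inhibition versus vehicle-treated cultures.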

[3] = NCI Yeast Anticancer Drug Screen. Data for the sgs1 mgt1 strain (AID 161);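 note: 0% = growth of cultures given vehicle only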; conditions: S. cerevisiae sgs1 mgt1 strain, active compounds read high
Summary of the method: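 Yeast cells carrying a defined DNA-repair defect were exposed to test compounds. Growth inhibition was measured relative to vehicle-treated controls.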

[4] = NCI Yeast Anticancer Drug Screen. Data for the bub3 strain (AID 167); conditions: S. cerevisiae bub3 mutant strain, active compounds read high
Summary of the method: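 Screening used yeast with an engineered genetic alteration affecting cell cycle control. Compound-exposed cultures were compared with vehicle cultures, and reduced growth was taken as inhibition.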

[5] = NCI Yeast Anticancer Drug Screen. Data for the mlh1 rad18 strain (AID 175); conditions: S. cerevisiae mlh1 rad18 strain growth inhibition, active compounds read high
Summary of the method: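 Steps: expose repair-defective yeast to compound; measure growth; express inhibition against vehicle-treated controls.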

[6] = NCI Yeast Anticancer Drug Screen. Data for the cln2 rad14 strain (AID 165);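 note: 0% = growth equal to vehicle treated cultures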; conditions: S. cerevisiae cln2 rad14 strain, active compounds read high
Summary of the method: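 Yeast strain cln2 rad14, bearing defects in cell cycle control and DNA repair, serves as the test system; values reflect growth inhibition compared with vehicle.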

[7] = at 5.0 µM (retest, dose inferred, filed as 0.5)
[8] = at 50.0 µM (retest, dose inferred, filed as 5.0)

SMILES	growth inhibition [1, 7]	growth inhibition [1, 8]	growth inhibition ([1]; at 50.0 µM)	growth inhibition [2, 7]	growth inhibition [2, 8]	growth inhibition ([2]; at 50.0 µM)	growth inhibition [3, 7]	growth inhibition [3, 8]	growth inhibition ([3]; at 50.0 µM)	growth inhibition [4, 7]	growth inhibition [4, 8]	growth inhibition ([4]; at 50.0 µM)	growth inhibition [5, 7]	growth inhibition [5, 8]	growth inhibition ([5]; at 50.0 µM)	growth inhibition [6, 7]	growth inhibition [6, 8]	growth inhibition ([6]; at 50.0 µM)
CN1CCN=C1c1ccc(NC(=O)Nc2ccc(NC(=O)Nc3ccc(C4=NCCN4C)cc3)cc2)cc1	-1%	80% (active)	84.8% (active)	-15%	85% (active)	86.5% (active)	-15%	74% (active)	90% (active)	-2%	83% (active)	92% (active)	1%	83% (active)	93.8% (active)			
CCCCCCCCCCN(CCCCCCCCCC)C1CC(OC2CC(O)(C(O)CO)Cc3c(O)c4c(c(O)c32)C(=O)c2c(OC)cccc2C4=O)OC(C)C1O (configuration not stated)	15%	87% (active)	43.5%	8%	94% (active)	93.5% (active)	10%	93% (active)	5.25%				17%	87% (active)	90.5% (active)	7%	88% (active)	81.8% (active)
CCc1nc(N)nc(N)c1-c1ccc(N(C)Cc2ccccc2)c([N+](=O)[O-])c1	10%	-13%	8.55%	7%	0%	22.1%	37%	37%	3.1%	52%	34%	10.1%	8%	-6%	14.5%			
CCc1cccc(C(C)C)c1N1C(=O)C(=O)C(c2nc3ccccc3s2)C(=O)C1=O	65%	65%	85.2% (active)	23%	23%	87.3% (active)	71% (active)	71% (active)	83.8% (active)	34%	34%	86% (active)	36%	36%	88.2% (active)			
CC(=C/c1ccccc1)/C=C1/NC(=S)N(/C=C2\C(=O)Oc3ccccc3C2=O)C1=O	-13%	28%	98.1% (active)	-8%	41%	98.7% (active)				-24%	11%	98.5% (active)	-7%	12%	98.5% (active)	-28%	34%	98.5% (active)
COc1ccc(/C(C#N)=C(/N)SCc2ccccc2Cl)cc1	-3%	14%	90.9% (active)	-2%	14%	64.9%	10%	36%	97.2% (active)				-1%	34%	90% (active)	-7%	15%	66.8%
CCC(C)c1ccc(O)c(C(C)c2ccccc2)c1 (configuration not stated)	44%	70% (active)	89.6% (active)	41%	68%	92.2% (active)	19%	97% (active)	92.9% (active)	15%	100% (active)	91% (active)	40%	61%	90.5% (active)			
Cc1ccc(C)c(C(=O)CCN)c1	-2%	5%	3.45%	1%	1%	-10.7%				7%	8%	-5.3%	2%	6%	3.55%	6%	2%	84.8% (active)
O=C(O)CN(CCN1CC(=O)OC(=O)C1)CCN1CC(=O)OC(=O)C1	4%	61%	89.9% (active)	-1%	49%	88.5% (active)	8%	29%	86.5% (active)				8%	41%	84.3% (active)	-8%	46%	70.5% (active)
COc1c(C(=O)/C(=N/Nc2ccccc2)C(C)=O)c(O)c(OC)c2occc12	-2%	94% (active)	45.7%	-18%	87% (active)	52.5%				-32%	92% (active)	47.8%	2%	90% (active)	68.8%	-19%	91% (active)	33%
O=C(/C=C\c1ccc(Cl)c(Cl)c1)c1cccs1				-2%	4%	64.4%	4%	-25%	92.2% (active)	-4%	11%	89.7% (active)	-3%	6%	85.5% (active)	-6%	-3%	51.6%
CCOC(=O)CCC(N)C(=O)OCC (configuration not stated)			20.8% and 1.45% and -26.1%			-4.05% and -5.05% and -0.15%			8.4% and -2% and -19.9%			1.45% and 7.05% and -8.7%			10.9% and 23.9% and -16.1%			5.9% and -29.1% and -40.6%
COc1cc(OC)c(C/C=C/c2ccccc2)cc1O	27%	73% (active)	10.2%	21%	71% (active)	-15.6%				29%	86% (active)	-27.8%	30%	93% (active)	89.3% (active)	16%	49%	19.6%
O=C(O)c1c2c(cc3c1CC1(Cc4ccccc4C1=O)C3)CCC2 (configuration not stated)	7%	7%	81.2% (active)				20%	20%	84.8% (active)	16%	16%	84.2% (active)	24%	24%	77.9% (active)	-10%	-10%	84.2% (active)
CCOP(=O)(OCC)/C(C#N)=C/c1ccc(Oc2ccccc2)cc1				-42%	98% (active)	93.6% (active)	-11%	97% (active)	91.5% (active)	-3%	94% (active)	90.5% (active)	1%	97% (active)	89.8% (active)	-5%	98% (active)	90.6% (active)
C=C(CN(C)C)C(=O)c1ccccc1C	-2%	65%	87.6% (active)	-8%	88% (active)	78.7% (active)				-11%	89% (active)	91.1% (active)	-4%	97% (active)	97% (active)	-17%	45%	65.8%
O=C1c2ccccc2C(O)(c2ccccc2)N1c1ccc([N+](=O)[O-])cc1 (configuration not stated)	7%	99% (active)	99% (active)				0%	99% (active)	99.3% (active)	-2%	99% (active)	99% (active)	5%	99% (active)	99.3% (active)	-3%	99% (active)	98.9% (active)
COC(=O)c1ccc(NCC2=C(Br)C(=O)C=CC2=O)cc1Cl	43%	98% (active)	89.4% (active)				35%	98% (active)	92.3% (active)	44%	98% (active)	90.8% (active)	37%	97% (active)	89.7% (active)	43%	98% (active)	88.8% (active)
COc1ccc(C(=O)NCCN2CCN3Cc4[nH]c5ccccc5c4CC3C2)cc1 (configuration not stated)				-2%	-5%	1.85%	-8%	8%	-6.4%	-5%	1%	-5.05%	-11%	-3%	11.7%	-5%	-2%	-17.6%
COc1cc(/C=C2\CCOC2=O)ccc1O			1% and -1.15% and 3.7%			-1.45% and 31.7% and 1.8%			-7.55% and 1.8% and -18.2%			3.6% and 13.2% and 9.3%			-5.35% and -1.3% and -13.3%			-9.15% and 14.1% and -3.85%
CC(=O)N1c2ccccc2Sc2c1ccc1ccccc21	10%	94% (active)	96% (active)				11%	94% (active)	96.5% (active)	6%	93% (active)	94.3% (active)	2%	92% (active)	96.7% (active)	1%	94% (active)	95% (active)
C[C@]12CC[C@H](O)CC1=CC[C@@H]1C2CC[C@]2(C)C(=O)N(N)C(=O)CC12 (some centres not stated)				-24%	91% (active)	88.3% (active)	16%	93% (active)	87.8% (active)	16%	93% (active)	86.7% (active)	-11%	91% (active)	84.4% (active)	2%	92% (active)	88.4% (active)
